Compound activity: PubChem BioAssay, several laboratories
An excerpt weighted towards active compounds, which were near 1.8% of everything screened.
BaF3 tox = parental Ba/F3 viability inhibition as JAK2V617F counter-screen; CellTiter-Glo ATP luminescence; inhibition, % at 5.6 µM; hit rate 1.1% among 220,000; AID 1486;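 active = inhibition above a per-campaign cutoff, the mean inhibition of all tested compounds plus 3 SD, cut at about 27% in these data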;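 note: 0% = DMSO wells and 100% = JAK Inhibitor I control wells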
Ba/F3 V617F tox = lowers viability of Ba/F3 cells expressing EpoR and JAK2V617F | ATP luminescence | inhibition, % at 5.6 µM | hit rate 1.1% among 220,000 | AID 1446;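 active = inhibition above the campaign mean plus 3 SD over all tested compounds, cut at about 24% in these data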;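 note: cytokine-independent growth of Ba/F3 cells driven by EpoR plus mutant JAK2; 0% = DMSO-treated cells and 100% = JAK inhibitor I control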
KLF5 inh = suppresses KLF5 promoter-driven expression; hit rate 0.23% among 290,000; inhibition, % at 5 µM; DLD-1 KLF5 promoter-luciferase reporter, luminescence;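 active = inhibition above a per-plate limit of that plate's mean compound inhibition plus 3 SD, cut at about 60% in these data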;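 note: 0% = DMSO wells and 100% = LY294002 at 200 µM; higher means less KLF5 promoter-driven luciferase light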
IEC-6 cytotox = counter-screen for KLF5 inhibitors: cytotoxicity in IEC-6 cells; hit rate 0.78% among 290,000; AID 1825; IEC-6 cytotoxicity, luminescence viability; inhibition, % at 5 µM; in the data active = inhibition above about 22%;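 note: 0% = plate median of test compound wells and 100% = cytotoxic reference compound wells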
APP transl inh = APP translation inhibition; inhibition, % at 2 µM; SH-SY5Y APP 5'UTR-luciferase reporter, luminescence; hit rate 0.82% among 190,000; AID 1285;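 active = inhibition above a set limit, derived from the sample mean plus 3 SD, cut at about 45% in these data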
BaF3 tox 2 = parental Ba/F3 viability inhibition for JAK2V617F counter-screen | shares compounds with Ba/F3 V617F tox | CellTiter-Glo luminescence; cells kept alive by added IL-3 | inhibition, % at 5.6 µM | hit rate 31% among 580;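 active = cell growth inhibition above the hit limit set in the earlier mutant JAK2 cell screen, cut at about 27% in these data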;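 note: plate controls were DMSO-treated cells for no effect and JAK Inhibitor I control wells for full effect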
JAK2V617F conf = confirmation: loss of viability in JAK2V617F-dependent Ba/F3 cells | inhibition, % at 5.6 µM | AID 1521 | Ba/F3 EpoR-JAK2V617F viability, CellTiter-Glo luminescence | shares compounds with Ba/F3 V617F tox | hit rate 66% among 580;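 active = mean inhibition above the hit cutoff derived in the earlier primary screen, cut at about 25% in these data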;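 note: 0% = DMSO-treated cells and 100% = JAK inhibitor I control wells; higher means lower luminescence from reduced cell ATP and viability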
An asterisk follows results filed as active; nt = not tested or not shown.

SMILES	BaF3 tox	Ba/F3 V617F tox	KLF5 inh	IEC-6 cytotox	APP transl inh	BaF3 tox 2	JAK2V617F conf
O=C(CCl)N=c1sccn1Cc1ccccc1Cl	11	99*	-8	100*	nt	10	99*
Oc1ccc(Cl)cc1N=Cc1sc2ccccc2c1Cl	16	40*	18	0	-22	21	86*
CCCOc1ccc2ccccc2c1/C=N/n1c(C)nnc1-n1nc(C)cc1C	26	24*	-9	12	9	55*	66*
Cc1nc(NCc2ccccc2)[nH]c(=O)c1CCC(C)C	-4	53*	13	4	-1	-1	-3
O=C(N/N=C/c1ccc(F)cc1)c1sccc1OCc1ccc(F)cc1	-1	2	-41	-4	-4	nt	nt
CC(NC(=O)CCCc1nnc2n(C)c(=O)c3sccc3n12)c1ccccc1 (stereo unspecified)	nt	nt	-42	-8	nt	nt	nt
COc1cc(/C=C2\SC(=S)N(CC(=O)NC(C)(C)C)C2=O)cc(OC)c1OC	5	102*	-12	5	4	-7	9
COc1cc2c(cc1OC)CN(C(=O)/C=C/c1ccc([N+](=O)[O-])cc1)CC2	nt	nt	-17	-2	nt	nt	nt
Cc1ccc(NS(=O)(=O)c2cc3c4c(cccc4c2)C(=O)NC3=O)cc1C	11	25*	-1	15	nt	45*	77*
Cn1c(SCC(=O)NCC2CCCO2)nc2c(c1=O)SCC2 (stereo unspecified)	nt	nt	-31	1	nt	nt	nt
CN1/C(=C\C(=O)CSc2nnc(NCc3ccccc3)s2)C(C)(C)c2ccccc21	23	33*	-5	10	1	5	21
O=S1(=O)C=C(Sc2nc3cc(Cl)ccc3o2)c2ccccc21	7	44*	-10	-4	40	107*	99*
Cc1cccc(CS(=O)(=O)c2nnc([C@H](Cc3ccccc3)NC(=O)OC(C)(C)C)o2)c1	1	44*	2	19	72*	12	82*
CN(C)c1ccc(N=C/C=C2\N(C)c3ccccc3C2(C)C)cc1	11	2	-116	3	-143	nt	nt
CCCC1Cc2nc(Cl)c(C#N)cc2CO1 (stereo unspecified)	0	3	-4	2	nt	nt	nt
CC/C(=C/c1sc2ccccc2[n+]1CC)SC	3	3	-33	3	-11	nt	nt
O=S(=O)(O)c1cccc2c(N=Nc3ccc(O)c4ncccc34)cccc12	nt	nt	-20	-6	nt	nt	nt
O=C(Nc1ccccc1C(=O)O)c1ccc(Br)o1	4	24*	-65	1	-16	-1	-3
Clc1ccc(-n2nnnc2Sc2ncnc3sccc23)cc1	1	26*	0	4	92*	1	88*
Cc1nc([N+](=O)[O-])c(Br)n1Cc1ccc(Cl)c(Cl)c1	-2	46*	9	14	21	2	85*
CCS(=O)(=O)CCSc1nc(C)cc(C)c1C#N	7	100*	-30	-10	6	-1	-7
CC(CN1CCCCC1)NC(=O)c1cccs1 (stereo unspecified)	nt	nt	-30	4	nt	nt	nt
COc1cccc(NC(=O)CSc2nc3ccccc3nc2N2CCCC2)c1	nt	nt	-8	9	nt	nt	nt
N=c1n(Cc2ccccc2)c2ccccc2n1CC(O)COc1ccc(Cl)cc1Cl (stereo unspecified)	10	3	-11	-2	-19	nt	nt
O=C(O)c1ccc2nc(-c3ccco3)c(-c3ccco3)nc2c1	-3	-3	16	-25	1	nt	nt
SMILES	BaF3 tox	Ba/F3 V617F tox	KLF5 inh	IEC-6 cytotox	APP transl inh	BaF3 tox 2	JAK2V617F conf
C(=N\Nc1nc2ccccc2[nH]1)/c1cccc2nccnc12	3	50*	27	12	nt	51*	63*
CC(C)(C)OC(=O)N[C@@H](Cc1ccccc1)c1nnc(S(=O)(=O)Cc2cccc(F)c2)o1	8	44*	-34	-7	53*	6	72*
O=C1CCCN1CCCN=c1c([N+](=O)[O-])nn(-c2ccc(Cl)cc2)n1O	25	32*	-18	18	6	8	38*
Cc1c(Cl)cnc(NC(=O)COC(=O)c2cccc(S(=O)(=O)N3c4ccccc4CC3C)c2)c1Cl (stereo unspecified)	3	-3	-16	5	-3	nt	nt
CCc1nc(N=C(N)N)nc2ccccc12	17	28*	-46	3	-13	13	53*
CC1(C)Cc2nc3sc4c(SCC(=O)O)ncnc4c3cc2CO1	-1	0	27	-3	nt	nt	nt
N#CCC(=O)N/N=C/c1cc(Br)ccc1OCc1cccc2ccccc12	nt	nt	-1	2	nt	nt	nt
CN(C)CCNC(=O)Cn1ccc2cc(S(=O)(=O)N3CCCCCC3)ccc21	nt	nt	-21	2	nt	nt	nt
COc1ccc(C)cc1NC(=O)c1nnn(Cc2cc(C)ccc2C)c1N	0	-2	-4	4	13	nt	nt
COc1ccc(F)cc1C(=O)C1CCCN(C(=O)c2cccc(N(C)C)c2)C1 (stereo unspecified)	5	102*	-16	5	-11	-3	7
COc1ccc(-c2cc(-c3cc(C)ccc3O)[nH]n2)cc1	10	32*	-60	-3	-62	25	80*
Cc1cc(C)cc(N(CC(=O)NC(C)C)C(=O)CCC(=O)Nc2ccccn2)c1	nt	nt	-21	-3	nt	nt	nt
CN(C)c1cccc(NC2=CC(=[N+]3CCOCC3)CC(C)(C)C2)c1	4	2	-18	-2	5	nt	nt
O=C(O)c1cc([N+](=O)[O-])ccc1N1CCCCC1	9	2	-2	2	10	nt	nt
Cc1cccc(C(C)C)c1NS(=O)(=O)c1cn(C)nc1C	nt	nt	-41	1	nt	nt	nt
CCCC(=O)Nc1cc(-c2nnc(OC)c3ccccc23)ccc1N1CCCCC1	-1	1	3	9	-18	nt	nt
Cc1ccc(C)c(Cn2nnc3c(=O)[nH]c(C(=O)NCC4CCCO4)nc32)c1 (stereo unspecified)	4	28*	-16	6	2	-1	1
CC(=O)Nc1nc(-c2ccc3ccccc3c2)cs1	nt	nt	-140	8	nt	nt	nt
CC(C)(C)c1cc(NC(=O)CCl)n(-c2ccccc2)n1	-9	30*	2	-8	nt	-5	81*
CC(=O)C1=C(c2ccc(Br)cc2)C(=O)c2ccccc2C1=O	0	26*	-17	6	68*	105*	98*
Cc1ccc(-c2nn(-c3ccccc3)cc2C=O)o1	0	-2	-24	-5	-144	nt	nt
NC(=O)c1c(-c2ccc(Cl)cc2Cl)csc1NC(=O)Cc1ccccc1	12	38*	-15	4	-13	40*	65*
O=C(Oc1cccc2c(O)cccc12)c1ccccc1	12	24*	12	-10	-11	12	67*
CC(=O)Oc1ccc(C(=O)O)cc1OC(C)=O	-2	-3	5	-5	4	nt	nt
O=[N+]([O-])/C(C=Nc1ccccc1O)=C\Nc1ccccc1O	17	39*	-29	8	nt	13	68*
